Test results as given in the supplement of paper PMC11417369.
Over roughly 25,000 sequences, “ln(normalized median fluorescence intensity)” has its median near 7.1; the highest 2% begin near 10. For the sample, the highest values were picked, then their nearest neighbours and some sequences at random.

System: PfSIP2 AP2 domain 1 (GST-tagged)
Experiment: gcPBM binding intensity (ln(normalized median fluorescence intensity)); higher = stronger DNA binding
How it was run: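 The highest Masliner-normalised natural-log median intensity across replicate spots of either probe orientation is reported as binding intensity. GST-tagged P. falciparum DNA-binding domains expressed in E. coli were applied for 1 h to an Agilent 4 × 180k array of primer-extended double-stranded 36-bp intergenic genomic probes plus negative controls, and bound protein was detected with Alexa488 anti-GST antibody and scanned at 488 nm.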

Sequence	gcPBM binding intensity (ln)
AAATTATATTATTGAACACACGTTTGGTAATGTTTT [CACACA_site5469]	6.78
CTTTTATGAAACAGTGCACACATAAAAATATATACA [CACACA_site8981]	11.3
ATTATGCACGGACACACACACACACCCCTAAAAAAT [CACACA_site5426]	7.88
ACTCTATACATCTAATGTACATGGAAAAAAAAATTC [XGTACX_site733]	7.28
AAAGAAATATATACAAAAATATGAACAATTTATTAT [XGTACX_negctrl_site78]	6.81
AAATATTTGTGTGGTTGTACTATAATGATAAAAATA [XGTACX_site7703]	7.27
AAAATCTAATATAATGCACACATAAAAAAAAATCAA [CACACA_site9211]	7.52
TAAAGAAATAAATACATACACACATATATATATATA [CACACA_site3363]	9.69
TTTATATATTTATTCACACATATAATATTCCGTCGT [CACACA_site6120]	6.88
TGTATGTATAATTGAGTGCACAGAAAAAAAAAAGAA	10.5
TCAATATATATAAGAAGTACATGTGAATGAAAAAAA [XGTACX_site1674]	7.14
ATATGTAAATAAATATGTACTCATTTATTATTTTAT [XGTACX_site8748]	7.06
TATATATATATATATGTGCACATATTTATATGTTTT	9.47
AGGAATATAAAGTGCACACATAATTTGGGGGCAAAA [CACACA_site258]	11.7
ATGTATTTATTATTTAGTACACATTATTTTCTTATA [XGTACX_site6365]	7.05
AGAAAAAAACAACATGCACACGCACCCACAAAAAAA [CACACA_site7908]	10.2
GGTGCACCCATATACACACACAAATACAATGATAAA [CACACA_site1132]	12.4
ACGTTAGGCTTATTTGCACACTTGTATTAAAATTTT [CACACA_site4854]	7.27
ATGTCATAAATGTACGCACACATACATAAACATATA [CACACA_site4530]	7.33
GGATAAGAGGCATATACACACAATTTAAAAAAATAA [CACACA_site4657]	7.15
TTTATGAAACAGTGCACACATAAAAATATATACATA [CACACA_site2992]	11
TAATTATGCAGACACACACACACACCCAACTAAAAA [CACACA_site2569]	7.27
ATATTACAAATATAATGTACAAAATATAAATATGCA [XGTACX_site8106]	6.85
GTAGACATTATAATGGTGCAAAAAAATTAACAAAAA [GTGCAC_site9891]	10.5
CATTTGCACACGCACACACACATAAAAAGAAAAATA [CACACA_site6297]	7.71
ATTAAAAAATCCATAGTGCACTACGATAGGTTCCGA [GTGCAC_site9463]	10.5
TTATATAATCCTTTCAAACACACAAAATATAATTAA [CACACA_site1830]	6.91
